{"source": "PubChem BioAssay (EPA / NIEHS)", "note": "Results filed as inconclusive are left out. The source made the active and inactive calls. The calls were made as follows, unless noted: active = hit-call score of the fitted dose curve at least 0.9, where 1 is the maximum; inconclusive = response in the unintended direction; inactive = score below 0.9."}
{"tested_on": "not listed separately", "assay": "TAMU_PeakParms_SingleDonor1434_Asystole: Texas A&M University (TAMU) 1.5-hr Human Induced Pluripotent Stem Cell (iPSC)-derived Cardiomyocytes Calcium (Ca+2) Flux Assay for Cardiotoxicity: Asystole (quiescence of beating) (AID 2284328)", "conditions": "not given", "procedure,_shortened": "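Average Ca2+-flux peak frequency (beats/s) was recorded in single-donor iPSC-derived cardiomyocytes after 90 min exposure (0.2–100 uM final, 0.5% DMSO). Asystole POD set as EC95 against DMSO, no preprocessing.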"}
{"compound": "Nc1nc(=S)c2[nH]cnc2[nH]1", "outcome": "inactive"}
{"compound": "CCc1nc(N)nc(N)c1-c1ccc(Cl)cc1", "outcome": "inactive"}
{"compound": "COC(=O)[C@H]1[C@H]2C[C@@H]3c4[nH]c5cc(OC)ccc5c4CCN3C[C@H]2C[C@@H](OC(=O)c2cc(OC)c(OC)c(OC)c2)[C@@H]1OC", "outcome": "inactive"}
{"compound": "O=C(O)CC(O)(CC(=O)O)C(=O)O", "outcome": "inactive"}
{"tested_on": "Brachyury (BRA) Protein Expression, Deisenroth Lab, TBXT (gene 6862)", "assay": "CCTE_Deisenroth_DEVTOX-GLR_legacy_Bra: (Legacy) CCTE's DevTox GLR-Endo Assay Evaluation of Brachyury (BRA) Protein Expression, Deisenroth Lab (AID 2284329; active = hit-call score of the fitted dose curve at least 0.9, where 1 is the maximum; inactive = score below 0.9)", "conditions": "not given", "procedure,_shortened": "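Human pluripotent RUES2-GLR line was exposed twice during 48 h differentiation to a 10-point series, 1 nM - 200 uM. Fraction of Bra-positive cells was scored by imaging against pluripotent baseline and fitted after 0.2% DMSO subtraction.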"}
{"compound": "O=C(O)c1cccnc1", "outcome": "inactive"}
{"compound": "Cc1cn([C@H]2C=C[C@@H](CO)O2)c(=O)[nH]c1=O", "outcome": "inactive"}
{"compound": "CC(=O)CC(c1ccccc1)c1c(O)c2ccccc2oc1=O", "note": "(stereo not drawn)", "outcome": "inactive"}
{"tested_on": "not listed separately", "assay": "CCTE_Deisenroth_DEVTOX-GLR_legacy_CellCount: (Legacy) Viability Assessment in CCTE's DevTox GLR-Endo Assay, Deisenroth Lab (AID 2284331; active = hit-call score of the fitted dose curve at least 0.9, where 1 is the maximum; inactive = score below 0.9)", "conditions": "actives raise or lower the signal", "procedure,_shortened": "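Seed RUES2-GLR 24 h; differentiate 48 h, dosing at 0 and 24 h; fix, stain nuclei; image 5 fields/well; count nuclei. Conc. 1 nM - 200 uM, single technical replicate, n=4 experiments; bidirectional fit vs 0.2% DMSO.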"}
{"compound": "O=C(O)c1cccnc1", "outcome": "inactive"}
{"compound": "O=C1NC(=O)C(c2ccccc2)(c2ccccc2)N1", "outcome": "inactive"}
{"compound": "Cc1cn([C@H]2C=C[C@@H](CO)O2)c(=O)[nH]c1=O", "outcome": "inactive"}
{"compound": "CC(=O)CC(c1ccccc1)c1c(O)c2ccccc2oc1=O", "note": "(stereo not drawn)", "outcome": "inactive"}
{"tested_on": "not listed separately", "assay": "IUF_NPC1_cytotoxicity_72hr: Cytotoxicity Assessment at 72 hours in the Leibniz Research Institute for Environmental Medicine (IUF) Neural Progenitor Cell Proliferation Assay (NPC1) (AID 2284332);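 also: rising LDH signal means more cytotoxicity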", "conditions": "not given", "procedure,_shortened": "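Single human fetal cortex neural progenitor spheres (GW 16-19, 0.25-0.35 mm) in EGF/FGF proliferation medium were exposed to compound for 72 h at 37C without renewal. Medium LDH release was read as resorufin fluorescence and fitted as gain-of-signal.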"}
{"compound": "OCC(O)CO", "outcome": "inactive"}
{"compound": "O=C1NC(=O)C(c2ccccc2)(c2ccccc2)N1", "outcome": "inactive"}
{"compound": "CC(=O)CC(c1ccccc1)c1c(O)c2ccccc2oc1=O", "note": "(stereo not drawn)", "outcome": "inactive"}
{"tested_on": "not listed separately", "assay": "VALA_TUBIPS_Antagonist_CellCount: Viability Assessment in the VALA Sciences human iPS-derived Endothelial Tubule Formation (TUBIPS) Antagonism Assay (AID 2284335)", "conditions": "not given", "method": "VALA_TUBIPS_Agonist is a cell-based, multiplexed assay that uses human iPS-derived endothelial cells (iPSC). Measurements were taken 72 hours after chemical dosing in a 96-well plate.VALA_TUBIPS_Antagonist_CellCount is the one of two assay components measured from the VALA_TUBIPS_Antagonist assay. It is designed to make measurements of viability, a form of viability reporter, as detected with fluorescence intensity signals by HCS Fluorescent Imaging technology. Data from the assay component VALA_TUBIPS_Antagonist_CellCount was analyzed at the endpoint, VALA_TUBIPS_Antagonist_CellCount, in the positive analysis fitting direction relative to DMSO as the negative control and baseline of activity. Using a type of viability reporter, loss-of-signal activity can be used to understand viability. To generalize the intended target to other relatable targets, this assay endpoint is annotated to the cell cycle intended target family, where the subfamily is cell count.\n[…]"}
{"compound": "Cc1ccc(-c2cc(C(F)(F)F)nn2-c2ccc(S(N)(=O)=O)cc2)cc1", "outcome": "inactive"}
{"compound": "COC(=O)[C@H]1[C@H]2C[C@@H]3c4[nH]c5cc(OC)ccc5c4CCN3C[C@H]2C[C@@H](OC(=O)c2cc(OC)c(OC)c(OC)c2)[C@@H]1OC", "outcome": "inactive"}
{"compound": "O=C1OC(c2ccc(O)cc2)(c2ccc(O)cc2)c2ccccc21", "outcome": "inactive"}
{"compound": "Nc1nc(Cl)nc2c1ncn2[C@H]1C[C@H](O)[C@@H](CO)O1", "AC50": "956 nM (active)"}
{"tested_on": "not listed separately", "assay": "VALA_MIGHUV1_ScratchOnly_WoundArea: VALA Sciences human Umbilical Vein Endothelial Cell Migration (MIGHUV) Assay, Area of Scratch Wound Inhibited Recovery (AID 2284336)", "conditions": "not given", "procedure,_shortened": "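HUVEC monolayers (9000 cells/well) were scratched after 24 h, dosed within 30 min (six concentrations, triplicate, 0.1% DMSO), allowed 24 h recovery, then fixed. Hoechst-stained nuclei in the wound imaged; cytochalasin D as reference.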"}
{"compound": "Cc1ccc(-c2cc(C(F)(F)F)nn2-c2ccc(S(N)(=O)=O)cc2)cc1", "outcome": "inactive"}
{"compound": "COC(=O)[C@H]1[C@H]2C[C@@H]3c4[nH]c5cc(OC)ccc5c4CCN3C[C@H]2C[C@@H](OC(=O)c2cc(OC)c(OC)c(OC)c2)[C@@H]1OC", "outcome": "inactive"}
{"compound": "O=C1OC(c2ccc(O)cc2)(c2ccc(O)cc2)c2ccccc21", "AC50": "75.4 µM (active)"}
{"compound": "Nc1nc(Cl)nc2c1ncn2[C@H]1C[C@H](O)[C@@H](CO)O1", "AC50": "23.2 µM (active)"}
{"tested_on": "not listed separately", "assay": "VALA_TUBHUV_Agonist_TubuleLength: VALA Sciences human Umbilical Vein Endothelial Tubule Formation (TUBHUV) Agonism Assay (AID 2284337)", "conditions": "not given", "procedure,_shortened": "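HUVEC co-cultured with fibroblasts (1:3) 3 days in 10 ng/ml VEGF, then 3 days with compound plus VEGF; 0.1 % DMSO neutral control. Fixed, nuclear and CD31 stained; tubule length by fluorescence imaging.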"}
{"compound": "CCCCC(CC)COP(=O)(OCC(CC)CCCC)OCC(CC)CCCC", "note": "(stereo not drawn)", "outcome": "inactive"}
{"compound": "COC(=O)[C@H]1[C@H]2C[C@@H]3c4[nH]c5cc(OC)ccc5c4CCN3C[C@H]2C[C@@H](OC(=O)c2cc(OC)c(OC)c(OC)c2)[C@@H]1OC", "outcome": "inactive"}
{"compound": "Nc1nc(Cl)nc2c1ncn2[C@H]1C[C@H](O)[C@@H](CO)O1", "AC50": "15.2 µM (active)"}
{"tested_on": "not listed separately", "assay": "VALA_TUBIPS_Agonist_CellCount: Viability Assessment in the VALA Sciences human iPS-derived Endothelial Tubule Formation (TUBIPS) Agonism Assay (AID 2284338)", "conditions": "not given"}
{"compound": "CCCCC(CC)COP(=O)(OCC(CC)CCCC)OCC(CC)CCCC", "note": "(stereo not drawn)", "AC50": "2.27 nM (active)"}
{"compound": "Cc1ccc(-c2cc(C(F)(F)F)nn2-c2ccc(S(N)(=O)=O)cc2)cc1", "outcome": "inactive"}
{"compound": "COC(=O)[C@H]1[C@H]2C[C@@H]3c4[nH]c5cc(OC)ccc5c4CCN3C[C@H]2C[C@@H](OC(=O)c2cc(OC)c(OC)c(OC)c2)[C@@H]1OC", "outcome": "inactive"}
{"compound": "O=C1OC(c2ccc(O)cc2)(c2ccc(O)cc2)c2ccccc21", "outcome": "inactive"}
{"compound": "Nc1nc(Cl)nc2c1ncn2[C@H]1C[C@H](O)[C@@H](CO)O1", "AC50": "230 nM (active)"}
{"tested_on": "SRY-box transcription factor 17 (SOX17) Protein Expression, Deisenroth Lab, SOX17 (gene 64321)", "assay": "CCTE_Deisenroth_DEVTOX-GLR_legacy_Sox17: (Legacy) CCTE's DevTox GLR-Endo Assay Evaluation of SRY-box transcription factor 17 (SOX17) Protein Expression, Deisenroth Lab (AID 2284341; active = hit-call score of the fitted dose curve at least 0.9, where 1 is the maximum; inactive = score below 0.9)", "conditions": "actives raise or lower the signal", "procedure,_shortened": "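Using the RUES2-GLR line, compounds are tested as 10-point series during 48-h defined-media differentiation. Sox17 reporter fluorescence per cell determines positivity; endpoint is percentage positive, analysed bidirectionally versus DMSO baseline.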"}
{"compound": "O=C(O)c1cccnc1", "outcome": "inactive"}
{"compound": "O=C1NC(=O)C(c2ccccc2)(c2ccccc2)N1", "outcome": "inactive"}
{"compound": "Cc1cn([C@H]2C=C[C@@H](CO)O2)c(=O)[nH]c1=O", "outcome": "inactive"}
{"compound": "CC(=O)CC(c1ccccc1)c1c(O)c2ccccc2oc1=O", "note": "(stereo not drawn)", "outcome": "inactive"}
{"tested_on": "SERPINA7 (gene 6906)", "assay": "CCTE_GLTED_hTBG: CCTE's human Thyroxine-binding Globulin (TBG) Inhibition Assay, Great Lakes Toxicology and Ecology Division (GLTED) Lab (AID 2284343);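 also: active chemicals lower fluorescence versus DMSO baseline by displacing probe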", "conditions": "not given", "procedure,_shortened": "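Cell-free binding assay in which human TBG is incubated with test chemical for 2 hours and displacement of the fluorescent probe ANSA is read at 380 nm excitation/475 nm emission. Activity is fitted against DMSO as the negative control.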"}
{"compound": "O=Cc1ccccc1C=O", "AC50": "8.72 µM (active)"}
{"compound": "O=C(O)c1[nH]n(-c2ccc(S(=O)(=O)O)cc2)c(=O)c1N=Nc1ccc(S(=O)(=O)O)cc1", "AC50": "27.1 µM (active)"}
{"compound": "CCCCc1nc2cccnc2n1Cc1ccc(-c2ccccc2-c2nnn[nH]2)cc1", "AC50": "33.7 µM (active)"}
{"compound": "Cc1ccc(C(C)(C)C)c(O)c1", "AC50": "26.7 µM (active)"}
{"compound": "O=C(Oc1ccccc1)c1cccc(C(=O)Oc2ccccc2)c1", "AC50": "9.91 µM (active)"}
{"compound": "O=C1c2c(O)cccc2Cc2cccc(O)c21", "AC50": "41.1 µM (active)"}
{"compound": "Cc1c(C)c2c(c(C)c1O)CCC(C)(COc1ccc(CC3SC(=O)NC3=O)cc1)O2", "note": "(stereo not drawn)", "AC50": "8.3 µM (active)"}
{"compound": "S=c1[nH]c2ccccc2s1", "AC50": "36.4 µM (active)"}
{"compound": "CCCCCCC(C=O)=Cc1ccccc1", "AC50": "21.5 µM (active)"}
{"compound": "O=C1NC(=O)C(c2ccccc2)(c2ccccc2)N1", "AC50": "17.4 µM (active)"}
{"compound": "CCCCCCCCCCCCCCOS(=O)(=O)O", "AC50": "27.7 µM (active)"}
{"compound": "Cc1cc(Cc2ccc(N)c(C)c2)ccc1N", "AC50": "24 µM (active)"}
{"compound": "CCC(C)N(C)C(=O)c1cc2ccccc2c(-c2ccccc2Cl)n1", "note": "(stereo not drawn)", "AC50": "38.1 µM (active)"}
{"compound": "O=C1OC(c2ccc(O)cc2)(c2ccc(O)cc2)c2ccccc21", "AC50": "3.3 µM (active)"}
{"compound": "CC(=O)CC(c1ccccc1)c1c(O)c2ccccc2oc1=O", "note": "(stereo not drawn)", "AC50": "37.9 µM (active)"}
{"tested_on": "SRY-box transcription factor 2 (SOX2) Protein Expression, Deisenroth Lab, SOX2 (gene 6657)", "assay": "CCTE_Deisenroth_DEVTOX-GLR_legacy_Sox2: (Legacy) CCTE's DevTox GLR-Endo Assay Evaluation of SRY-box transcription factor 2 (SOX2) Protein Expression, Deisenroth Lab (AID 2284346; active = hit-call score of the fitted dose curve at least 0.9, where 1 is the maximum; inactive = score below 0.9)", "conditions": "not given", "procedure,_shortened": "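hPSC RUES2-GLR, 384-well; 24 h seed → 48 h endoderm differentiation, 2 doses q24h, 1 nM–200 uM. Fix, nuclear dye, 5 fields/well. Sox2+ cells/cell count; cell positive if >5x BMAD over endoderm ctrl; gain direction vs DMSO.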"}
{"compound": "O=C(O)c1cccnc1", "outcome": "inactive"}
{"compound": "O=C1NC(=O)C(c2ccccc2)(c2ccccc2)N1", "outcome": "inactive"}
{"compound": "Cc1cn([C@H]2C=C[C@@H](CO)O2)c(=O)[nH]c1=O", "outcome": "inactive"}
{"compound": "CC(=O)CC(c1ccccc1)c1c(O)c2ccccc2oc1=O", "note": "(stereo not drawn)", "outcome": "inactive"}
